Where “and” joins values, the source holds several entries; their conditions need not be identical. Equal values may be shown once. Records with an inconclusive call do not appear. Calls of active or inactive are those of the source. Unless noted, the call rests on the fitted dose curve; in most records, active means well fitted curve in the direction sought with a large enough effect; inconclusive means small, poorly fitted or top-dose-only effect, or another doubt; inactive means no such curve, though single readings can be large; an effect the other way counts as inactive or inconclusive.
Key:
[1] = HTS Assay for Allosteric Antagonists of the Human D2 Dopamine Receptor: Hit Validation in HTRF (AID 624455); further: potency means the concentration at half of the fitted maximal effect;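 further: stable D1 dopamine receptor cell line scored for blocking the D1 response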
Summary of the method: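 Signal from an HTRF read-out in D1-expressing stable cells gave hit activity as inhibition of the D1 response.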

[2] = qHTS for compounds that reverse cellular toxicity of Amyloid beta (A-beta) peptide in yeast: LOPAC Validation Assay (AID 720559);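 further: plate controls were DMSO for no effect and equimolar ferric chloride plus clioquinol rescue for full effect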
Summary of the method: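 Yeast cells expressing toxic A-beta were combined with pinned compounds in growth medium and incubated 48 hr at 30 C. Growth was read as absorbance at 600 nm and normalized to DMSO and to an equimolar FeCl3/clioquinol positive control.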

[3] = qHTS assay for small molecule agonists of the antioxidant response element (ARE) signaling pathway (AID 651741; active means well fitted activation curve with a large enough effect in the signal ratio; the % refers to the signal ratio; further: potency means the concentration at half of the fitted maximal effect; on activation: % of control where 0% means no effect)
Summary of the method: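 ARE-bla HepG2 cells (beta-lactamase reporter under ARE control) were plated at 2,000 cells/well, preincubated 5 h at 37 C/5% CO2, then treated with DMSO-dissolved compounds for 16 h at 37 C; LiveBLAzer B/G FRET substrate added, fluorescence read after 2 h at room temperature.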

[4] = qHTS assay for small molecule activators of the p53 signaling pathway (AID 651743; active means well fitted activation curve with a large enough effect in the signal ratio, not every such curve was filed as active; the % refers to the signal ratio; further: potency means the concentration at half of the fitted maximal effect; on activation: series mostly up to about 92 µM; % of control where 0% means no effect); conditions: HCT-116 p53RE-bla, beta-lactamase FRET ratio, 16 h; activation: active compounds read high
Summary of the method: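 p53RE-bla HCT-116 cells with a stably integrated beta-lactamase reporter under p53 response elements were plated, rested 5 hours at 37 C/5% CO2, then exposed to compounds in DMSO for 16 hours at 37 C. LiveBLAzer B/G FRET substrate was read after 2 hours at room temperature.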

[5] = qHTS assay for small molecule disruptors of the mitochondrial membrane potential - 1 hr assay (AID 651754; calls by dose curve; further: on the % scale 0 is the no-effect control and ±100 the full control effect; nearly all actives have a fitted effect of over 35% in size)
Summary of the method: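 Steps: seed HepG2 cells and let attach overnight; pin-transfer compound or vehicle; incubate 1 hr at 37C; add Mito-MPS dye for 30 min; read two-channel fluorescence for monomer and aggregate forms.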

[6] = qHTS assay for small molecule disruptors of the mitochondrial membrane potential - 5 hr assay (AID 651755; calls by dose curve; further: on the % scale 0 is the no-effect control and ±100 the full control effect; nearly all actives have a fitted effect of over 40% in size)
Summary of the method: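 HepG2 cells, attached overnight at 37C, were exposed to compound or DMSO for 5 hr at 37C, 5% CO2. Mito-MPS dye was then added for 30 min, and fluorescence read at 490/535 nm (monomers) and 540/590 nm (aggregates).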

[7] = molecular target: Peroxisome proliferator-activated receptor alpha (Homo sapiens) (UniProt Q07869); test: qHTS assay for small molecule agonists of the peroxisome proliferator-activated receptor alpha (PPARalpha) signaling pathway (AID 651778); conditions: PathHunter PPARalpha complementation, chemiluminescence, 6 h; active compounds read high; further: % of control where 0% means no effect
Sequence of Peroxisome proliferator-activated receptor alpha (Homo sapiens) (Q07869 whole entry, looked up): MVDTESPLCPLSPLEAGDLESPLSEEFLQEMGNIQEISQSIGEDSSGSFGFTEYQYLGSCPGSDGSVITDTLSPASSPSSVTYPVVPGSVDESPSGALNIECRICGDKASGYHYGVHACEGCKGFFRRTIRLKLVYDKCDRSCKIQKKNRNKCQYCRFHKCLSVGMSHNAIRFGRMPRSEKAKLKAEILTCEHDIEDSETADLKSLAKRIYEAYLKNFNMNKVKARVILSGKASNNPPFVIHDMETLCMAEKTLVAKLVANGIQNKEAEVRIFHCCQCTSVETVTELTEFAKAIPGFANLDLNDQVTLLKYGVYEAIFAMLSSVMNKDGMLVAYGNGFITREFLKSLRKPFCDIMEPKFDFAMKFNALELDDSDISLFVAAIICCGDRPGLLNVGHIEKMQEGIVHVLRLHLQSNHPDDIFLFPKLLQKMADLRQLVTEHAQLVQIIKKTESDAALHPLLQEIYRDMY
Summary of the method: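 Cells plated at 2,000/well and held overnight at 37 C, 5% CO2, then compound added by pin tool for 6 hr; after PathHunter detection reagent and 60 min at room temperature, chemiluminescence from enzyme complementation was read.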

[8] = molecular target: Nuclear receptor ROR-gamma (Homo sapiens) (UniProt P51449); test: qHTS assay for small molecule antagonists of the retinoid-related orphan receptor gamma (ROR-gamma) signaling pathway (AID 651802); further: nearly all actives have a fitted effect of over 60% in size; further: potency means the concentration at half of the fitted maximal effect
Sequence of Nuclear receptor ROR-gamma (Homo sapiens) (P51449 whole entry, looked up): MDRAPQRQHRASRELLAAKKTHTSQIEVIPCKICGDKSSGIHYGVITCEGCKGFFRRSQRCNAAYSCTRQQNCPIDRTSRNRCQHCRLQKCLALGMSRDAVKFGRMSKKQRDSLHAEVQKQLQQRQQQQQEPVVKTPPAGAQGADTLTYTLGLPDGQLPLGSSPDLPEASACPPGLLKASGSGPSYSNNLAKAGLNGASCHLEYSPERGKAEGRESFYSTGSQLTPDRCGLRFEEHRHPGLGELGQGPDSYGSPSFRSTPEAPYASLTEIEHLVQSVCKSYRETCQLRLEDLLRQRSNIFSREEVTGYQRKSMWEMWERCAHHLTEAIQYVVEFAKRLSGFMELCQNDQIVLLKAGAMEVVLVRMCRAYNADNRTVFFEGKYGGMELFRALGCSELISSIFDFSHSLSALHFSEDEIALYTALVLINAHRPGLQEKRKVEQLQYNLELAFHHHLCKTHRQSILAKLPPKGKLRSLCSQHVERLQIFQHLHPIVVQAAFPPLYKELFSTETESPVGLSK
Summary of the method: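 Antagonism is scored as a fall in luminescence from a RORE-luciferase reporter in CHO cells expressing ROR under a TET-inducible promoter, measured 16hr after doxycycline induction in the presence of compound.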

[9] = qHTS assay for environmental chemicals that activate the Aryl hydrocarbon Receptor (AhR) signaling pathway (AID 651777); conditions: 1A2-DRE human hepatoma cells, luciferase, 24 h; activation: active compounds read high; further: % of control where 0% means no effect; nearly all actives have a fitted effect of over 15% in size
Summary of the method: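 Induction of CYP1A2 transcription through AhR is detected by luciferase in 1A2-DRE hepatoma cells. Compounds or DMSO act for 24 hr at 37 C before a 30 min One-Glo step at room temperature.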

N#CCCN
inactive: Potency [1] | outcome [2]

O=Cc1ccco1
inactive: Potency [3] | activation [4] -1.55% | Potency [5] | Potency [6] | max response [7] -1.43%

O=[N+]([O-])c1ccccc1
inactive: Potency [3] | activation [4] 2.6% and -2.69% | Potency [5] | Potency [6] | max response [7] 0.135% and -4.33% | Potency [8]

C[N+]1(C)C2CCC1CC(OC(=O)c1c[nH]c3ccccc13)C2 (centres undefined)
inactive: Potency [1] | outcome [2]

COC1=CC(=O)O[C@@H](/C=C/c2ccccc2)C1
active: Potency [3] 5.31 µM
inactive: activation [4] -5.52% | Potency [5] | Potency [6] | max response [7] -0.906% | Potency [8]

[Cl-].[Cl-].[Hg+2]
inactive: activation [4] 5.15% | Potency [6] | max response [7] -13.7%
active: Potency [3] 29.8 µM | Potency [8] 1.06 µM

CCCCCCC(C)(C)c1ccc([C@@H]2C[C@H](O)CC[C@H]2CCCO)c(O)c1
inactive: Potency [1] | outcome [2]

ClC(Cl)(Cl)Cl
inactive: Potency [3] | activation [4] -0.523% and 1.98% | Potency [5] | Potency [6] | max response [7] -1.24% and -4.01% | Potency [8]

[O]=[Cr](=[O])([OH])[O][Cr](=[O])(=[O])[OH]
inactive: Potency [5] | Potency [6] | max response [7] -2.4% and -2.51% and -6.59%
active: Potency [3] 7.5 µM | Potency [4] 22.4 µM and 15.8 µM and 7.94 µM | Potency [8] 33.5 µM and 16.8 µM

O=C(NCNC(=O)NC1C(=O)NC(=O)N1CO)NC1C(=O)NC(=O)N1CO (centres undefined)
inactive: Potency [3] | activation [4] -1.04% | max response [7] -1.19%

[O]=[Cd]
inactive: Potency [3] | activation [4] 1.29% | Potency [5] | Potency [6] | max response [7] -1.92% | Potency [8]

N=C(N)c1ccc(CS(=O)(=O)F)cc1
inactive: Potency [1] | outcome [2]

S=C=S
inactive: Potency [3] | activation [4] -0.789% | Potency [5] | Potency [6] | max response [7] -4.15% | Potency [8]

COc1ccc2c(c1)c(CCN1CCOCC1)c(C)n2C(=O)c1cccc(Cl)c1Cl
inactive: Potency [1] | outcome [2]

O=C(O)C(Cl)(Cl)Cl
inactive: Potency [3] | activation [4] 0.586% and -1.1% | Potency [5] | Potency [6] | max response [7] 3.26% and -0.682% | Potency [8]

ClC=C(Cl)Cl
inactive: Potency [3] | activation [4] -0.563% and 7.22% | Potency [5] | Potency [6] | max response [7] -8.59% and -1.74% | Potency [8]

CCCCCCCCOC(=O)c1ccccc1C(=O)OCCCCCCCC
inactive: Potency [3] | activation [4] 1.9% and -2.06% | Potency [5] | Potency [6] | max response [7] 0.808% and 0.946% | Potency [8]

NCC(O)c1cc(O)c(O)cc1F (centres undefined)
active: Potency [1] 0.326 µM
inactive: outcome [2]

NCCc1c[nH]c2ccc(C(N)=O)cc12
inactive: Potency [1] | outcome [2]

O=[N+]([O-])c1ccc2nc(N3CCNCC3)ccc2c1
inactive: Potency [1] | outcome [2]

CCOC(=O)c1ccccc1C(=O)OCC
inactive: Potency [3] | activation [4] 4.4% and -0.806% and -0.919% | max response [7] 0.572% and -3.94% and -0.67% | Potency [8]

C=CCN=C=S
inactive: Potency [3] | activation [4] -0.403% | Potency [5] | Potency [6] | max response [7] -1.57% | Potency [8]

COc1ccc2c(c1OC)C(=O)OC2C1c2cc3c(cc2CCN1C)OCO3 (centres undefined)
inactive: Potency [3] | activation [4] -5.72% | Potency [5] | Potency [6] | max response [7] -0.464% | Potency [8]

C[N+](C)(C)CCOC(=O)CBr
inactive: Potency [1] | outcome [2]

CC(N)Cc1c[nH]c2ccc(OCc3cccs3)cc12 (centres undefined)
inactive: Potency [1] | outcome [2]

ClC1C(Cl)C(Cl)C(Cl)C(Cl)C1Cl (centres undefined)
inactive: Potency [3] | activation [4] -1.74% [middle of 4 runs] | max response [7] 1.56% [middle of 4 runs]

NC(=O)c1cc(N2CC2)c([N+](=O)[O-])cc1[N+](=O)[O-]
inactive: Potency [1] | outcome [2]

CC(C)(C)c1cc(O)ccc1O
inactive: activation [9] 12.6% and 10.4%

Reference: PubChem BioAssay (NCATS)
